# Measured values taken from the supplement of paper PMC6555819.
# Legend:
# Assay in all cases: PBM binding z-score (relative to random genomic background probes); higher = stronger binding; sequences stand for … in GC…GCGATTGACAGCGTAGAATGAAGG
# [1] = test system: RARb homodimer (NR concentration 270 nM)
# Method in brief: (§1)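 The probes on custom Agilent 4×180K protein-binding microarrays were double-stranded, with 34-nt variable regions bearing direct-repeat seeds, single-nucleotide variants, half-site ablations and random human genomic background sequences. Incubation lasted 1 h with ligand-free nuclear receptor dimers in PBS pH 7.4, 2% milk, 0.02% Triton X-100, 1 mM DTT, 0.2 mg/mL BSA and 0.4 mg/ml salmon testes DNA. Antibodies against each partner (one per run) detected bound dimers, and fluorescence scans were regression-normalized. Binding z-scores take the random background probes as reference.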
# [2] = test system: RARg:RXRa (NR concentration 270 nM, RXRa partner concentration 90 nM)
# Method in brief: as §1
# [3] = test system: RARg homodimer (NR concentration 270 nM)
# Method in brief: as §1
# [4] = test system: RXRa DBDmut IVT, anti-RXR (DBD mutation: RXRa K156A/R161A, NR concentration 90 nM)
# Method in brief: as §1
# [5] = test system: RXRa homodimer (NR concentration 180 nM)
# Method in brief: as §1
# [6] = test system: THRa:RXRa (NR concentration 90 nM, RXRa partner concentration 90 nM)
# Method in brief: as §1
# [7] = test system: THRa homodimer (NR concentration 90 nM)
# Method in brief: as §1
# [8] = test system: VDR homodimer (NR concentration 270 nM)
# Method in brief: as §1
Sequence,PBM binding z-score [1],PBM binding z-score [2],PBM binding z-score [3],PBM binding z-score [4],PBM binding z-score [5],PBM binding z-score [6],PBM binding z-score [7],PBM binding z-score [8]
CAAACTAGGTCACCGGAAGGTTAAAGTCCGCATG,4.56,6.51,5.79,2.08,4.2,3.84,2.36,1.28
CCGACTGGGGCAAAGGTTACCCTACTCAGTACGA,1.96,3.01,1.49,-0.029,3.13,1.72,0.249,0.136
GGAACGAGGGCATTGGAGTTGATAGCATGGCGAT,1.04,1.13,1.42,2.75,0.72,1.9,-0.24,2.58
TCTAGCAGGCCAGAGGGTCACTCATGAGGTACGG,2.62,2.59,2.22,-0.0474,2.55,1.59,-0.102,0.736
GGAACGAGGGCATTCGAGTTGATATCATGGCGAT,0.726,1.25,1.52,2.79,0.858,3.38,-0.359,2.91
ATCGAACGGTCGAAGGTGAGTATACCCACCCGAA,0.62,0.884,0.957,-1.05,0.717,-0.016,-0.481,-0.147
TGTGAAAGTTCAAAGGTAACGTAAGTATCCACAC,3.75,5.88,5.56,4.17,7,3.13,0.137,3.9
ACAGACAGGTGATGAAGGTACCTCAGGCTATCAT,-0.181,0.158,0.411,-0.579,0.4,0.509,-0.21,-0.451
GCTGCTAGGTCAAGTTGGTCAGCTAACGGGTACG,3.78,4.49,5.42,1.81,3.03,2.96,1.13,0.704
CCTACTGGGCCACGAAAGGTCGTTGATTCAGTGA,2.27,1.65,1.29,-0.0734,2.09,2.26,-0.153,0.759
CCGACTGGGGCACGGTTACCATAACGCACAGCCA,0.696,0.548,1.13,-1.14,0.163,-0.214,-0.521,-0.442
CAAACTAGGTCAAGGTGAAAGTCGGTTTGTGCCA,3.45,3.81,4.95,1.61,2.82,3.49,2.52,0.978
TCAGACAGGGGAAGGTAACTCAGGTACGCAGTCG,0.725,0.0159,-0.128,1.16,0.547,1.38,1.02,0.491
CGCCCAAGGTCAAGGTCAGTGAAAGAGACTCGAA,5.33,6.54,7.08,3.25,6.2,4.42,3.53,2.96
TCTAGCAGGCCAGAGGGTCAATCAAGAGGTACGG,2.63,2.97,2.14,-0.246,2.87,1.62,-0.729,0.802
GCTGCTAGGTCAGGTTCGTCAGCTAACGGGTACG,2.25,2.25,3.35,1.63,1.24,1.94,0.323,2.58
CGTCAAAGTTCAACTAAGGTAAAGTAAAGCACGC,3.97,6.03,6.89,3.88,5.08,5.01,1.49,3.59
TCCCGGAGGACACGAAGGTCAGAGCTTTCCAGAG,3.55,3.07,3.74,0.527,1.59,2.83,1.17,1.11
AGAATGAGGTTATAGGTAGATCAGGGAAGAAAGT,1.39,1.63,1.08,1.35,2.15,2.45,1.42,1.24

Sequence,PBM binding z-score [1],PBM binding z-score [2],PBM binding z-score [3],PBM binding z-score [4],PBM binding z-score [5],PBM binding z-score [6],PBM binding z-score [7],PBM binding z-score [8]
ACCTCTAGGTAACAAGTTCAGTGAAAGAGAGGAC,1.85,1.11,1.08,0.979,0.678,1.21,0.425,2.2
TTACCAAGGTGAAAGGTCCTTGATGCACGCCTTG,1.22,1.67,0.796,-0.243,2.47,2.28,0.542,-0.756
TCCTATAGGTAAAAGGTGAAAGTCGGTGTGGTAA,1.55,1.83,0.492,1.1,2.64,1.56,0.0134,-0.175
ACAACGAGGGCAATGAGTTGATAGCACGGGTGGC,1.02,1.31,1.71,2.02,0.837,0.856,-0.343,2.98
GCTATTAGATGAAAGGGCAACCGAATGATTCTCG,1.76,0.991,1.24,0.654,1.17,0.435,-0.425,-0.071
ATACCAAGGTGATCGTGAGGTAGTTGATACTAAC,0.262,0.422,0.424,-0.401,0.329,1.5,0.542,0.0713
TCTTGTAGATCAAGCAGGTTAAGAATGCCTGAGT,0.163,-0.103,-0.0252,0.563,0.24,0.276,-0.376,0.0352
TAGCCTAGGTGATTCAGGGGCCAGTATAGAAAGC,0.919,0.914,0.0636,-0.561,-0.089,0.651,-0.0483,-0.15
TGAATGAGGCTAAAGATCAGGGAACGTGGCGTCG,-0.821,-0.0145,0.0972,-0.642,0.184,0.0902,-1.04,-0.642
CCTTACGGGTCACTGACAGGTGATAGCATTTGGA,3.85,5.63,4.84,2.09,6.14,3.23,0.557,1.31
ATATGTATGTTAGCTGGGGTCATTCAGACTAGGC,3.35,3.62,2.31,2.11,5.39,4.27,2.96,4.67
ATCGAAAGGTCGTGCGGTGAGTATACAGAAAGGC,2.65,4.48,4.28,1.56,4.78,2.51,-0.0433,1.31
TGAATGAGGTTATAAGACCAGGGAACGTTGCAAA,0.0287,1.39,0.814,0.698,1.99,1.77,-0.0902,0.336
ATATGTAAGTTAAGGGTCATTCAGGTTGGTTCGC,3.8,3.97,3.2,2.13,4.89,3.5,1.55,4.67
TAGCCTATGTCATTCAGGGGCCAGTATAGAAAGC,0.708,1.65,0.547,-0.121,0.203,0.454,-0.611,-0.479
CCTACTGGGCCTTTCAGAGGTCATTGATCATATG,3.64,3.43,2.71,0.749,3.84,3.04,1.36,2.8
ACTAGCAGGCCAGGGGTCACTCAAGATTAGTCCG,4.12,5.09,4.23,1.31,6.16,3.5,1.05,2.8
AGAAAGAGGGCACGCTGAGTTGATAGCAGAGTAG,1.64,2.5,3.08,1.36,1.83,1.5,-0.338,1.23
TTTATTAGTTGATTAGGGCAACCGAAACAGCGGA,0.918,0.811,0.769,0.442,0.586,0.999,0.89,0.951

Sequence,PBM binding z-score [1],PBM binding z-score [2],PBM binding z-score [3],PBM binding z-score [4],PBM binding z-score [5],PBM binding z-score [6],PBM binding z-score [7],PBM binding z-score [8]
TCTGCTAGGTCAACGATGGTCAGCTGATCTGCTA,3.36,4,4.88,0.835,2.52,2.99,0.473,-0.511
TCTATTATTTGAAGGGCAACCGACGAGTCCGTTT,1.34,0.739,0.634,2.12,0.997,0.552,0.572,2.12
TCTAGCAGGCAAGAGGGTCACTCAAGAGGTACGG,2.42,2.15,1.93,-0.113,2.5,1.47,-0.453,0.595
GGAACGAGGGCAAAGTTGACAGCATCTGTCGACG,1.58,2.77,2.16,2.56,2.76,1.67,-0.266,1.24
CAAACTAGGTCAAAGGTAAAAGTCGAGCCAACCA,2.87,5.02,4.78,2.02,5.74,3.26,0.692,0.479
TTGCCTAGGTCATTCAGGGGCCAGTATAGAAAGC,3.3,6.09,4.46,2.14,2.76,3.48,0.747,1.75
ACTAGCAGGCCAAGTTTGGGTCACTCAAACAAAG,2.42,2.46,1.72,-0.26,0.865,2.54,0.952,0.495
GCTATTAGTTGAAAGGGCGACCGAATGATTCTCG,0.767,0.148,0.219,0.775,0.22,-0.155,-0.468,0.16
CCTTACGGGTCACTCCAGGTTATAGCTTCGGAGT,3.13,4.36,4.47,1.65,4.42,4.92,0.616,1.61
CAAACTAGGTCAAAGTTCAAAGTCGAGCCAACCA,4.52,7.71,6.23,3.95,8.77,4.23,1.21,4.43
CCGACTGGGGCATAAGGTTACCACAAGCCAGCCC,1.92,1.8,1.2,-0.196,1.32,2.04,1.37,0.195
CGTCCAAGGTCATAGGAGGTCAGTGGAGACAGAT,5.3,6.84,6.98,4.09,6.82,5.36,3.57,4.82
TCTTGTAGATCAACACGAGGTTAAGAAAGATCGA,0.596,0.823,0.361,0.555,1.07,1.57,0.0132,0.099
CCTCAGAGGACAACAGGAGGTCAGAGCTGCCAGA,3.94,4.09,4.83,1.36,2.06,2.79,0.791,1.29
CGTCCAAGGTCATTGCTAGGTCAGTGAAAGCATT,4.96,7.64,6.66,4.51,5.45,4.38,3.31,4.55
ATCACTAGGTAAAGTTCAGTGAAAGATCGATAGA,2.57,2.32,2.39,1.44,1.55,1.24,0.158,2.29
GGTCGGAGGACAAGGTCAGAGCTTTGTCCGTAGA,3.33,3.31,4.24,0.467,2.46,3.12,1.85,0.993
CCTGCTAGGTCATGGTCAGCCAATCTACAGTATG,3.14,3.98,4.45,1.26,3.04,3.07,1.18,0.0846
